# Source: PubChem BioAssay (National Center for Advancing Translational Sciences (NCATS))
# HT1080-NT tox: kills 2HG-producing HT-1080-NT fibrosarcoma cells; HT-1080-NT fibrosarcoma viability, CellTiter-Glo ATP luminescence, 48 h; Potency, µM (highest dose often 46.1 µM), inactives show at the highest dose activity, negative = less viability, actives largely listed as cytotoxic; 360,000 tested, 1.6% active;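 also: NT is the 2HG producing partner of a matched IDH1 knockdown line; potency is read from the fitted curve at half-maximal effect; 0% = DMSO-treated cells and -100% = media-only wells without cells; nearly all actives have a fitted effect of over 55% in size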
#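 Fibrosarcoma NT cells, 750 per well in 5% FBS RPMI, were exposed to compound for 48 hours. Viability: CellTiter-Glo luminescence.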
# DT40 TDP1 CPT: growth inhibition of DT40 Tdp1-/-;hTDP1 cells with camptothecin (screen for TDP1 inhibitors); chicken DT40 Tdp1-/-;hTDP1 cells + 20 nM CPT, ATP luminescence, 48 h; Potency, µM (doses to about 46.2 µM), for the others: top-dose activity change, negative = growth inhibition, actives largely listed as inhibitors; 420,000 tested, 12% active; also: potency is read from the fitted curve at half-maximal effect; nearly all actives have a fitted effect of over 55% in size
#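 Cell growth measured by CellTiter-Glo luminescence after a minimum 48 h, 37 C compound exposure with 20 nM CPT in Tdp1-knockout DT40 cells stably expressing hTDP1, seeded 400/well; qHTS titration format.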
# IL-1B inflam inh: blocks inflammasome-driven IL-1 beta release; THP-1 LPS/ATP IL-1B secretion, AlphaLISA, 16 h; stronger effect = lower value; activity change, % at 57.5 µM; 360,000 tested, 4.7% active; in the data active = activity change below about -50%; inconclusive = mostly about -30% to -49%
#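 THP-1 cells pretreated 1 hr with compounds (up to 57.5 uM final), then stimulated with LPS (250 ng/mL final) plus ATP (1.25 mM final); secreted IL-1B measured by AlphaLISA after 16 hr, decreased signal indicating inhibition.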
# TDP1 cell noCPT: qHTS for Inhibitors of human tyrosyl-DNA phosphodiesterase 1 (TDP1): qHTS in cells in absence of CPT | DT40 Tdp1-/- hTDP1 cells, no CPT, ATP luminescence, 48 h | Potency, µM (top dose mostly 46.2 µM), inactives show at the top dose activity change, negative = growth inhibition, hits mostly inhibitors | 420,000 tested, 15% active; also: potency is read from the fitted curve at half-maximal effect; nearly all actives have a fitted effect of over 55% in size
#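 Seeded 400 DT40-hTDP1 cells/well (vehicle DMSO, no 20 nM CPT); pinned compounds; ≥48 hr at 37 °C; CellTiter-Glo luminescence as viability measure.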
# HT1080 IDH1KD tx: toxicity to HT-1080 IDH1 knockdown cells (counter line). HT-1080 IDH1 knockdown viability, ATP luminescence, 48 h. 360,000 tested, 2% active. AID 686971. Potency, µM (doses to about 46.1 µM), without a hit: at the top dose activity, negative = toxicity, hits mostly cytotoxic;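 also: potency is read from the fitted curve at half-maximal effect; 0% = DMSO wells and -100% = cell-free medium wells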
#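 IDH1KD HT-1080 cells, 750/well, RPMI + 5% FBS; compound pinned after 2 h settling; 48 h, 37 °C; CellTiter-Glo luminescence; % activity normalised to DMSO and no-cell wells; curves fitted, classed by r2 and efficacy.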
# * hit, by the source's call; ? = inconclusive; · = not tested or not shown; [ ] = another dose, or the depositor's remark. Compounds with a hit are over-represented: about 19% of the library has one in this group of screens. Unless noted, calls follow the shape of the dose curve; as a rule, active = well fitted curve in the direction sought with a large enough effect; inconclusive = small, poorly fitted or top-dose-only effect, or another doubt; inactive = no such curve, though single readings can be large; an effect the other way counts as inactive or inconclusive. Unless noted, % is scaled to controls: 0 for no effect and ±100 for the full control effect.
SMILES,HT1080-NT tox,DT40 TDP1 CPT,IL-1B inflam inh,TDP1 cell noCPT,HT1080 IDH1KD tx
CN(C(=O)CCc1nnc(-c2ccc(-c3ccccc3)cc2)o1)C1CCOCC1,-1%,?,5,13µM*,0%
COc1ccc(NC(=O)c2c(C)oc3ccc(O)c(CN4CCCC(C)C4)c23)cc1 (stereo not drawn),·,26µM*,·,?,·
C=CCNc1nc(NCc2ccc(NC(C)=O)cc2)c2sc(-c3ccccc3)cc2n1,18µM*,8.2µM*,?,9.2µM*,-21%
O=C(c1ccco1)N1CCN(C(=S)Nc2ccc(Br)cc2Cl)CC1,-4%,13%,?,6%,-4%
CCc1ccc(C(=O)NCc2cnn(C)c2)s1,14%,?,15,-22%,7%
COC(=O)c1sccc1NC(=O)c1c(-c2ccccc2)noc1C,7%,-3%,32,2%,-3%
C(=N\Nc1ccc2nncn2n1)/c1ccccn1,?,12µM*,·,23µM*,?
CC(=O)Nc1ccc(NC(=O)c2csc([C@H]3C[C@H](O)[C@@H](CO)O3)n2)cc1,23%,-15%,-1,-9%,?
Cc1ccc(C2c3[nH]c4ccccc4c3CCN2C(=O)CCC2CCCC2)cc1 (stereo not drawn),·,16µM*,·,?,·
Cc1cccc(C)c1-n1nnnc1C(c1ccccc1OC(F)(F)F)N1CCN(C/C=C/c2ccccc2)CC1 (stereo not drawn),-24%,?,32,21µM*,?
COCCNC(=O)CSc1nc(-c2ccc(F)cc2)[nH]c1-c1ccc(Cl)cc1,·,?,·,26µM*,·
O=C(CN1CCCN(Cc2ccc(F)cc2)S1(=O)=O)NCc1ccccc1Cl,·,?,·,16µM*,·
COc1ccc(-c2cc3c(=O)n(CC(=O)NCc4ccc(C)cc4)ncn3n2)cc1,-3%,7.3µM*,17,6.5µM*,2%
Cc1cccc(C)c1NC(=O)CN1CCc2ccccc2C1,-1%,10µM*,8,16µM*,1%
O=c1c2ccccc2oc2ccc(NCCCn3ccnc3)cc12,1%,?,-58*,?,-8%
CCCCSCCCNC(=O)c1ccc(CS(=O)(=O)c2ccc(OC)cc2)o1,2%,18µM*,-3,?,5%
Cc1ccc(NC(=O)Cn2c(O)c(N=NC(N)=O)c3ccccc32)cc1,-14%,?,-2,?,-23%
COc1cccc(-c2ccc3c(N)c(C(=O)Nc4ccc(Cl)cc4F)sc3n2)c1,·,-24%,·,?,·
CCN(CC)CCNC(=O)c1ccc2c(=O)n(CCc3ccccc3)c(=O)[nH]c2c1,-27%,-9%,-5,-14%,0%
CCOC(=O)c1cnc2ccc(OCC)cc2c1NCc1ccccc1,-12%,5.8µM*,?,6.5µM*,?
COc1ccc(-c2nnn(CC(=O)N(Cc3cccs3)C(C)C(=O)NCCC(C)C)n2)cc1OC (stereo not drawn),-27%,15µM*,0,21µM*,-13%
CCc1nc2c(OCCC3CCCCC3)cccn2c1N(C=O)Cc1ccccc1,?,16µM*,-26,?,?
Cc1cc(S(=O)(=O)N2CCCCC2)ccc1OCC(=O)N1CCOCC1,-8%,-7%,-5,0%,-3%
O=C(CC(c1ccco1)S(=O)(=O)c1ccccc1)c1ccccc1 (stereo not drawn),?,-7%,-18,?,-29%
COc1cc(O)c2c(c1)C(=O)c1cc(C)cc(O)c1C2=O,·,0%,·,-18%,·
SMILES,HT1080-NT tox,DT40 TDP1 CPT,IL-1B inflam inh,TDP1 cell noCPT,HT1080 IDH1KD tx
COc1ccccc1C(=O)NCCNc1nc2cc(C)cc(C)c2cc1C#N,5%,?,?,18µM*,4%
O=C(CCc1nc2cccnc2n1-c1ccccc1)Nc1ccc(Cl)c(Cl)c1,·,?,·,18µM*,·
COc1nnc(-c2ccc(N3CCOCC3)c(NC(=O)c3ccco3)c2)c2ccccc12,-19%,?,-16,26µM*,-19%
Cc1ccc2cc(/C=C3\N=C(c4ccccc4)OC3=O)c(N3CCOCC3)nc2c1,14%,?,15,18µM*,20%
COc1ccc(C(=O)N/C(=C\c2cn(S(=O)(=O)N(C)C)c3ccccc23)C(=O)N2CCN(C)CC2)cc1,-3%,-19%,-29,20%,-6%
CCOc1cc(C(=S)N2CCOCC2)ccc1OC,3%,-9%,2,-21%,-9%
Cc1cc(NC(=O)COC(=O)C2CC(=O)N(c3cccc(C)c3C)C2)no1 (stereo not drawn),3%,-5%,-3,2%,6%
Cc1ccc(-c2nc(SCC(=O)NCC3CCCO3)c(-c3ccc(C)cc3)[nH]2)cc1 (stereo not drawn),-5%,?,-23,?,2%
Cc1ccc2[nH]c(C)c(CCNC(=O)C3CCCCC3C(=O)OCC(F)(F)F)c2c1 (stereo not drawn),11%,16%,-2,-17%,0%
COc1ccc(S(=O)(=O)c2nnn(-c3ccccc3Cl)c2N)cc1,-3%,-20%,24,-9%,-5%
CCn1c(=O)c2sccc2n2c(CCCC(=O)N3CCN(c4ccccn4)CC3)nnc12,9%,?,-25,?,8%
CCc1ccc(OCC(=O)N2CCN(c3ccccc3F)CC2)cc1,8%,-22%,-6,-3%,1%
CSc1ccccc1OCc1cc(C(=O)N2CCN(c3ccccc3)CC2C)no1 (stereo not drawn),0%,?,11,?,-3%
CC(C)C(=O)N1N=C(c2ccc(NS(C)(=O)=O)cc2)CC1c1cccs1 (stereo not drawn),-16%,-12%,1,?,-27%
CCCS(=O)(=O)c1c(S(=O)(=O)CCC)c2c(N)cccn2c1C(=O)c1ccc(F)cc1,-2%,-27%,?,?,-18%
COc1ccccc1/C=C1/SC(=S)N(C(C)C(=O)NC2C=CS(=O)(=O)C2)C1=O (stereo not drawn),-14%,?,?,?,-6%
CCO[C@@H]1OC(C(=O)NCc2nc3ccccc3[nH]2)=C[C@H](C2CC2)[C@H]1CCCO,18µM*,4.6µM*,18,2.9µM*,?
Cc1ccc(OCC(=O)NNC(=S)NC(=O)c2cccs2)c(C)c1,-10%,16µM*,68,16µM*,1%
